In all, about 1,500 compounds went through this assay and about 460 (31%) were called active. About 1% were inconclusive and are not listed.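 The calls were made as follows: active = curve reaches 40% activation over neutral controls at an AC40 no higher than the top valid tested concentration; inconclusive = no clear call, values can overlap the other calls; inactive = signal moving opposite to the expected increase, and the rest.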 Not all results are given here. Potency and affinity values are given separately.
test: GLuc-reported insulin release enhancers, glucose-stimulated beta cells – cell-based, INS-1E, Gaussia luciferase, luminescence, cherry-pick, set 2, dose response (AID 977607); details: INS-1E GLuc insulin secretion reporter, 2-3 h, stronger effect = higher value; at 35 µM, 100% = signal doubled over neutral wells unless noted;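 also: 0% = median of the plate neutral control wells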

Max activation, inactive:
C=CCNc1nc(Cl)nc(Nc2ccc(OC)cc2)n1 50.7%, CCOc1cc(/C=C(\CC(=O)O)c2nc3ccccc3s2)ccc1OC -15% [at 0.005 µM, 100% = signal doubled over neutral wells], c1ccc(-c2ccccc2OCCN2CCCCC2)cc1 -15.6% [at 0.015 µM, 100% = signal doubled over neutral wells], C/C=C1\COC(C(=O)NCc2ccccc2)(C(F)(F)F)C=C1C=C1CCCCC1 (stereo not drawn) -27% [at 11 µM, 100% = signal doubled over neutral wells], COc1cc(OC)c2c(-c3ccccc3)cc(C3CCCCC3)nc2c1 -18.2% [at 0.046 µM, 100% = signal doubled over neutral wells], Cc1cccc(C)c1NC(=O)C1c2ccccc2OCC(=O)N1CCCN1CCOCC1 (stereo not drawn) -19% [at 3.8 µM, 100% = signal doubled over neutral wells], Cc1ccc(-c2nc(C#N)c(NCC3CCCO3)o2)cc1 (stereo not drawn) -16.4% [at 0.135 µM, 100% = signal doubled over neutral wells], CCOc1ccc(Nc2oc(-c3cccc(Cl)c3)nc2C#N)cc1 -13.2% [at 0.135 µM, 100% = signal doubled over neutral wells], CCCCC(=O)Nc1ccc(C(=O)NNC(=O)c2ccc(C)c(Br)c2)cc1 -20.4% [at 3.8 µM, 100% = signal doubled over neutral wells], CC1CCC(C(C)C)C(OCC(O)CNC(C)c2ccccc2)C1 (stereo not drawn) 35.2%, COc1ccc2c(c1)C(C)(Cc1ccc(C(=O)c3ccccc3)cc1)C(=O)N2 (stereo not drawn) -33.7%, Cc1ccccc1-c1n[nH]c(=S)n1/N=C/c1c(C)nn(-c2ccccc2)c1C -18% [at 0.0016 µM, 100% = signal doubled over neutral wells], Cc1ccsc1/C=N/n1c(-c2ccncc2)n[nH]c1=S 18.6%, CC(C(=O)Nc1ccc2[nH]c(=O)[nH]c2c1)N1CCN(Cc2ccc3c(c2)OCO3)CC1 (stereo not drawn) -27.3% [at 11 µM, 100% = signal doubled over neutral wells], O=C1NC(=O)C2(CCCCC2C2CCCCC2)N1 (stereo not drawn) 32.9% [at 0.135 µM, 100% = signal doubled over neutral wells], Cc1ccc(S(=O)(=O)N(C)c2nc3ccccc3n3c(C(C)C)nnc23)cc1 -16.3% [at 0.42 µM, 100% = signal doubled over neutral wells], O=C(O)COc1ccccc1-c1ccccc1 -20.7% [at 3.8 µM, 100% = signal doubled over neutral wells], Cc1ccc(C(=O)Nc2cccc(C(=O)N/N=C/c3ccc(F)cc3)c2)cc1 -21.7% [at 0.046 µM, 100% = signal doubled over neutral wells], CCCCCCC1CCC(C(=O)Nn2c(C)nc3ccccc3c2=O)CC1 (stereo not drawn) 26.8% [at 0.015 µM, 100% = signal doubled over neutral wells], Cc1nn(-c2ccccc2)c(N2CCCC2)c1/C=N/O -12.4% [at 0.046 µM, 100% = signal doubled over neutral wells], COc1ccccc1NS(=O)(=O)c1cccc(C(=O)N/N=C/c2c(C)nn(-c3ccccc3)c2N2CCCC2)c1 -50.5%, CC(C)NC(=O)OC[C@H]1O[C@H](C#Cc2ccc(C(C)(C)C)cc2)C=C[C@H]1O 54.1%, CC(C)NC(=O)C1(C)CN(S(C)(=O)=O)CC(=O)N1CCCN1CCOCC1 (stereo not drawn) -19.6% [at 0.015 µM, 100% = signal doubled over neutral wells], O=C(O)c1ccc(-n2nnnc2SCc2cccc(Br)c2)cc1 -16.4% [at 0.135 µM, 100% = signal doubled over neutral wells], O=C(O)c1ccc(-n2nnnc2SCc2ccccc2Br)cc1 24.2%, O=C(Nc1ccc(F)cc1)C1COc2ccccc2O1 (stereo not drawn) -26.7%, Cc1ccc(CS(=O)Cc2ccc(C(=O)NCc3ccccc3)o2)cc1 (stereo not drawn) 8.81% [at 1.2 µM, 100% = signal doubled over neutral wells], Clc1ccc(OCCn2ccnc2)c(Cl)c1 53.2%, COc1ccc(/C=C/c2noc(-c3ccccc3OC(C)=O)n2)cc1 -25.1%, O=C(COc1cccc2c1CCNC2=O)NC1CCCCC1 -23.7% [at 1.2 µM, 100% = signal doubled over neutral wells], CCCCOc1ccc(C2=NNC(=O)CC2)cc1 -15.4% [at 3.8 µM, 100% = signal doubled over neutral wells], COCCNc1nc(N2CCCCC2)c2cnn(C)c2n1 -16.6% [at 0.42 µM, 100% = signal doubled over neutral wells], Cc1c(P(=S)(c2ccccc2)c2ccccc2)[n+]2ccccc2n1C/C=C/c1ccccc1 -32.8%, O=C(Nc1ccc(C(=O)N2CCCC2)cc1)c1cccc(C(F)(F)F)c1 -13% [at 0.015 µM, 100% = signal doubled over neutral wells], O=c1[nH]c2ccccc2nc1-c1nnnn1C1CCCC1 -11.7%, COc1ccc(CN2CCOC2=O)cc1OC -24.4% [at 0.046 µM, 100% = signal doubled over neutral wells], COc1ccc(-c2nc(N)ncc2-c2ccc(OC)c(OC)c2)c(O)c1 -26.8% [at 0.046 µM, 100% = signal doubled over neutral wells], COc1ccc(CNC(=O)CCn2c(=O)oc3ccccc32)c(OC)c1 -18.2% [at 3.8 µM, 100% = signal doubled over neutral wells], O=C([C@H]1O[C@@H](n2ccc(=O)[nH]c2=O)[C@H](O)[C@@H]1O)N1CCN(c2ccc(Cl)cn2)CC1 -17.9% [at 1.2 µM, 100% = signal doubled over neutral wells], CS(=O)(=O)N1CCCCC1c1cc(C(=O)Nc2cccc(C#N)c2)no1 (stereo not drawn) -20.8% [at 0.135 µM, 100% = signal doubled over neutral wells], COc1ccc(-c2noc(CCC(=O)Nc3cccnc3)n2)cc1OC 10.9%, COc1ccc(C2=NOC(C(=O)Nc3cccnc3)C2)cc1OC (stereo not drawn) 36.7% [at 11 µM, 100% = signal doubled over neutral wells], CCC(CC)NC(=O)c1ccccc1Oc1ccccc1 -14.5% [at 0.046 µM, 100% = signal doubled over neutral wells], CC(=O)c1ccc2c(c1)N(Cc1ccccc1)C(=O)C(C)S2 (stereo not drawn) -15.7% [at 3.8 µM, 100% = signal doubled over neutral wells], CC(C)(C)c1ccc(C#C[C@@H]2C=C[C@H]3OC(=O)CC/C=C/CCC(=O)OC[C@H]3O2)cc1 -35.6% [at 3.8 µM, 100% = signal doubled over neutral wells], CCOC(=O)C1=C(COC(=O)c2cccs2)NC(=O)NC1C (stereo not drawn) 39.2% [at 11 µM, 100% = signal doubled over neutral wells], Cc1ccc2sc(-c3ccc(NC(=O)c4cc(-n5cnnc5)ccc4Cl)cc3)nc2c1 38.9%, CCOc1cc(NC(=O)c2ccco2)c(OCC)cc1NC(=O)c1cc(OC)c(OC)c(OC)c1 33.6%, COc1ccc(-c2c(NC(=O)c3ccco3)oc3ccc(Cl)cc3c2=O)cc1 -15.5% [at 0.42 µM, 100% = signal doubled over neutral wells], Cc1ccnc(NC(=O)CNC(=O)c2ccco2)c1 -26.8% [at 3.8 µM, 100% = signal doubled over neutral wells], Cc1c(Cc2ccccc2)sc(NC(=O)c2ccco2)c1C(N)=O -16.3% [at 0.015 µM, 100% = signal doubled over neutral wells], Cc1ccc(C2(C)NC(=O)N(CC(=O)Nc3ccc(-c4nc5ccc(C)cc5s4)cc3)C2=O)cc1 (stereo not drawn) -34.8%, CN(C)CCNc1ncnc2oc(-c3ccccc3)c(-c3ccccc3)c12 -17.7% [at 0.0016 µM, 100% = signal doubled over neutral wells], CCOC(=O)C1CCCN(C(=O)c2ccccc2OC(F)(F)F)CC1 (stereo not drawn) -23.6% [at 0.0016 µM, 100% = signal doubled over neutral wells], CCOc1cc(/C=N/NC(=O)CCn2nnc3ccccc32)ccc1O 23.5%, CCOc1ccccc1OCCC(=O)NNC(=O)Cn1nc(C)cc1C -16% [at 0.005 µM, 100% = signal doubled over neutral wells], CCn1nnc(NC(=O)c2sc3ccccc3c2Cl)n1 -17.8% [at 3.8 µM, 100% = signal doubled over neutral wells], Cc1c(NC(=S)NC(=O)c2sc3ccccc3c2Cl)cccc1C(=O)O -23.7% [at 0.0016 µM, 100% = signal doubled over neutral wells]
